Assay outcomes: PubChem BioAssay, The Scripps Research Institute Molecular Screening Center
TEAD-YAP inh: TEAD-YAP interaction inhibition, primary screen, TEAD-YAP interaction inhibitor project, luminescence, HEK-TIYL cells. AID 1259422, 2018. TEAD-Gal4/YAP UAS-luciferase luminescence. 1.4% of 640,000 active. inhibition, % at 9.12 µM; in the data active means inhibition above about 32%;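 further: 0% = median of test compound wells and 100% = reference inhibitor wells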
GPR151 activ: activators of human GPR151, primary screen, cell-based, PathHunter beta-arrestin, luminescence. G-protein coupled receptor 151 (Homo sapiens), Q8TDV0. PathHunter beta-arrestin GPR151 cells. activation, % at 11.2 µM. 1% of 650,000 active; in the data active means activation above about 4.9%;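 further: 0% = median of compound wells and 100% = cells with positive control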
Target sequence (Q8TDV0 whole entry, looked up): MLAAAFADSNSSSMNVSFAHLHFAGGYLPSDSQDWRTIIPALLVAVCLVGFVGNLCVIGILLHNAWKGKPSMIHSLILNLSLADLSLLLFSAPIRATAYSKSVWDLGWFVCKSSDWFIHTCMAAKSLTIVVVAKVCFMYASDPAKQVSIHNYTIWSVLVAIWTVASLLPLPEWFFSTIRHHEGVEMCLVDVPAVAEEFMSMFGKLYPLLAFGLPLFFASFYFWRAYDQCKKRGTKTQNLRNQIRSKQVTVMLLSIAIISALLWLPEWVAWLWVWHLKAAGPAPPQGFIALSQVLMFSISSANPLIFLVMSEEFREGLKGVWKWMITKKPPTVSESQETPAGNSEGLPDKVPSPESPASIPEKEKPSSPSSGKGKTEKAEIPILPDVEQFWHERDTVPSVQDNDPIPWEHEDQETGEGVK
MITF primary: MITF inhibitors, primary screen, biochemical, AlphaScreen, human; 0.91% of 650,000 active; AlphaScreen MITF homodimerization, bead proximity signal; inhibition, % at 2.6 µM; in the data active means inhibition above about 50%;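 further: 0% = vehicle wells with protein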
FBW7 activator: FBW7 E3 ligase activators, primary screen, biochemical, AlphaScreen, human | AID 1259310, 2017 | AlphaScreen FBW7–phospho-cyclin E peptide binding, activator screen | F-box/WD repeat-containing protein 7 (Homo sapiens), Q969H0 | 0.13% of 650,000 active | normalized activity (activation), % at 26.1 µM; in the data active means normalized activity above about 1.9%;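 further: purified mutant Fbw7 with reduced substrate affinity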
MITF inh conf: MITF inhibitors, retest of hits, confirmation, biochemical, AlphaScreen, triplicate; inhibition, % at 2.6 µM; shares compounds with MITF primary; 16% of 4,700 active; AlphaScreen MITF homodimerization, biotin/His-MITF beads;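 active means inhibition above a cutoff derived from the DMSO control wells, cut at about 28% in these data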;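 further: 0% = MITF dimer wells with DMSO only; inhibitors lower the bead chemiluminescence by keeping MITF from dimerizing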
AlphaScreen DR: AlphaScreen optical interference compounds, dose response, counter-screen, biochemical, HTS; 6% of 480 active; IC50, µM; AlphaScreen optical interference counterscreen, cell-free; AID 1259373, 2018; shares compounds with MITF primary; call rule not given here
AlphaScreen intf2: AlphaScreen optical interference compounds, counter-screen for MITF inhibitor project, biochemical, triplicate; shares compounds with MITF primary; 7.6% of 4,700 active; inhibition, % at 2.6 µM; LysRS AlphaScreen counterscreen, signal interference;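 active means inhibition above a cutoff derived from the DMSO control wells, cut at about 30% in these data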
* = called active by the depositor; . = not tested or not shown. Shown are actives, neighbours in structure and some others; about 3.5% of the full set was active somewhere.

SMILES	TEAD-YAP inh	GPR151 activ	MITF primary	FBW7 activator	MITF inh conf	AlphaScreen intf2	others
CN1CCN(Cc2ccc(-c3ccccc3)cc2)CC1	-13.8	-1.2	61.3*	0.0	15.3	6.3
Cc1nc(N2CCOCC2)c2ccsc2n1	-0.4	-0.9	82.3*	-0.2	0.2	-6.0
Cc1c(C)n2c(SCC(=O)Nc3nc4ccccc4s3)nnc2[nH]c1=O	10.0	1.9	-14.0	-0.1	.	.
COc1cc2nc(NC3CCN(Cc4ccccc4)CC3)nc(NCCCN3CCCC3=O)c2cc1OC	-5.0	1.3	-2.5	-0.2	.	.
CCN(CC)CCN(C)Cc1ccc(F)cc1F	6.9	0.4	56.7*	0.0	-2.4	-5.6
O=C(CSS(=O)(=O)O)NCCc1c[nH]c2ccccc12	4.6	1.2	-6.2	0.1	.	.
Nc1ccc2c(c1)C(=O)N(c1ccc(O)cc1)C2=O	3.9	0.2	2.5	0.0	.	.
CCOC1=NN(c2ccc([N+](=O)[O-])cc2)C(=O)/C1=C\c1cc(OC)c(OC)cc1OC	4.1	-1.0	13.8	-0.1	.	.
Cn1nnnc1SCC(=O)Nc1ccccc1N1CCOCC1	3.3	-0.2	63.4*	0.0	4.0	11.3
C(=C\c1ncc2ccccn12)/c1ccccc1	-36.2	-3.2	56.5*	0.4	-70.1	-11.4
CC(=O)Nc1ccc(CN2CCN(C)CC2)cc1	-4.4	-0.7	79.9*	-0.2	2.6	18.8
CCN1C(=O)C(CC(=O)Nc2cccc(C)c2)SC1=Nc1ccc(OC)cc1OC (centres undefined)	29.6	0.8	54.9*	0.0	1.6	1.1
O=C(Nc1nc(CC(=O)N2CCc3ccccc3C2)cs1)C1CC1	12.9	0.7	59.0*	0.0	-2.3	-0.5
COc1cc(OC)cc(C(=O)N2CCN(Cc3ccc(OC)c(OC)c3)CC2)c1	2.9	1.4	35.0	-0.2	.	.
CC(C)(C)c1ccc(/C=C2\SC(N3CCOCC3)=NC2=O)cc1	0.0	0.3	-3.8	0.3	.	.
COC(CNC1CCCc2c1[nH]c1ccc(C)cc21)OC (centres undefined)	14.3	0.0	2.2	-0.1	.	.
CCC(C)Oc1ccc(/C=C2/NC(=O)N(Cc3ccccc3F)C2=O)cc1 (centres undefined)	5.3	0.3	4.3	-0.1	.	.
COCCOC(=O)c1[nH]c2c(c1C)C(=O)CC(c1ccc(Cl)cc1)C2 (centres undefined)	-32.8	2.8	-1.5	0.4	.	.
COc1ccc(S(=O)(=O)N2CCC(N3CCOCC3)CC2)cc1	2.9	1.3	54.0*	0.0	7.8	8.6
Cc1ccc(-c2nnc(Nc3ccc(Cl)c(Cl)c3)c3ccccc23)cc1S(=O)(=O)NCCO	-10.3	-0.7	88.9*	0.0	2.9	7.9
O=C(NC1CCCC1)c1cc2n(n1)C(C(F)(F)F)CC(c1ccc(Br)cc1)N2 (centres undefined)	-1.2	0.8	7.9	-0.1	.	.
COc1ccc(CN2CCN(C(=O)c3ccc(F)cc3)CC2)cc1Br	-1.1	0.7	51.4*	-0.2	-1.6	10.3
O=C(OCc1ccccc1)c1cc(Cl)ccc1[N+](=O)[O-]	5.5	-1.2	4.1	-0.2	.	.
Oc1ccc(Sc2ccc(O)cc2)cc1	-1.7	-0.2	2.6	-0.2	.	.
CS(=O)(=O)N1CCN(Cc2ccccc2[N+](=O)[O-])CC1	13.1	0.9	10.7	0.6	.	.
SMILES	TEAD-YAP inh	GPR151 activ	MITF primary	FBW7 activator	MITF inh conf	AlphaScreen intf2	others
CCCC(=O)NC(c1ccco1)c1c(O)ccc2ccccc12 (centres undefined)	1.2	-1.2	10.8	-0.1	.	.
CC(=O)Nc1sc(C)c(-c2ccccc2)c1C(=O)NCc1cccnc1	-2.9	-1.1	3.0	0.2	.	.
CC(=O)NNC(=O)CSc1nnnn1C1CCCCC1	-5.1	-0.6	76.3*	-0.1	6.9	14.9
Cc1sc2ncn3c(SCC(=O)Nc4ccc5c(c4)OCO5)nnc3c2c1C	7.0	-0.8	4.9	-0.2	.	.
O=C(O)c1cccc2c1C(=O)N(c1ccccc1)C2	-4.7	-2.1	71.8*	-0.1	71.6*	13.4	AlphaScreen DR=>6.31
COc1cc2c(cc1OC)CN(CC(O)c1ccccc1)CC2 (centres undefined)	4.3	-0.9	50.6*	-0.1	-5.4	-1.2
Fc1ccccc1CN1CCN(CCCc2ccccc2)CC1	4.0	-1.6	72.8*	-0.2	7.7	3.1
Cc1ccc(C)c(Nc2ncnc3sc4c(c23)CCCC4)c1	0.6	-0.5	10.0	-0.2	.	.
Cc1nc(C)n(-c2ccc(Nc3cc(-c4nn(-c5nccs5)cc4-c4ccccc4)ccn3)cc2)n1	10.7	-0.3	2.8	0.0	.	.
Cc1c(C(=O)O)[nH]c2c1C(=O)CC(c1ccccc1)C2 (centres undefined)	11.2	0.0	8.0	0.0	.	.
COc1cc(CN2CCN(Cc3ccccc3F)CC2)cc2c1OCO2	-5.5	-1.1	81.0*	-0.3	-0.2	6.3
N#CCC1Nc2ccccc2S(=O)(=O)N1 (centres undefined)	-6.2	3.6	3.0	0.6	.	.
CCCN1CCC(N2CCN(c3ccc([N+](=O)[O-])cc3)CC2)CC1	-2.5	0.4	54.7*	0.0	10.6	17.8
Fc1cc(F)c(F)c(SCCc2ccncc2)c1F	-3.4	0.0	90.2*	0.2	17.6	21.8
C/C(=N/Nc1ccc([N+](=O)[O-])cc1[N+](=O)[O-])c1ccccc1Cl	-1.8	0.4	0.8	-0.2	.	.
COc1cc(Nc2nc(SCc3cccc(F)c3)nc3ccccc23)cc(OC)c1	1.3	1.6	0.6	0.1	.	.
CCN1CCN(C(c2cccs2)C(C)NC(=O)Cc2cccs2)CC1 (centres undefined)	-25.1	-1.8	15.8	0.6	.	.
COCc1nnn(-c2nonc2N)c1C(=O)NNC(=O)C1CC1	2.9	-0.4	-3.7	0.1	.	.
Nc1nccc(-c2ccc3nc(C4COc5ccc(C(=O)NCc6ccccc6)cc5C4)[nH]c3c2)n1 (centres undefined)	-4.8	-2.1	3.8	-0.1	.	.
CC1(C)C(=O)NCCN1C(=O)C1CCN(S(=O)(=O)c2ccc(F)cc2)CC1	-0.2	-0.8	68.5*	0.2	-7.7	-5.1
c1ccc(COc2ccc(OCCn3ccnc3)cc2)cc1	-45.1	1.2	80.5*	0.1	7.1	1.7
COc1cc(C(=O)NC2CCCCCCC2)cc(OC)c1OC	-1.9	1.4	13.7	0.2	.	.
O=C(CN1CCCCCC1)Nc1ccc(N2CCCC2)cc1	-20.9	-0.5	52.8*	-0.3	6.8	25.2
CC(C)(S)C(=O)N[C@@H](CS)C(=O)O	-1.7	-2.2	-9.4	0.0	.	.
COC(=O)N/N=C\c1c(C)nn(-c2ccccc2)c1Cl	-35.4	-0.3	0.2	-0.1	.	.
C(=N\Nc1nnnn1-c1cccc2ccccc12)/c1ccc(OCc2ccccn2)cc1	14.5	-0.2	68.9*	0.1	-2.1	8.9
CCC1CCCCN1C(=O)Cn1nc(C)n2c(cc3ccsc32)c1=O (centres undefined)	3.8	0.3	60.6*	-0.2	5.7	14.6
